The values below come from PubChem BioAssay AID2234 (The Scripps Research Institute Molecular Screening Center, 2010).

Hit rate of the full screen: of about 320,000 compounds, about 480 (0.15%) were called active. This is one part of a sample in which actives are shown more often than they occur. Cut-off read from the data, not from the text of the source: active = inhibition above about 33%; inactive = the rest.

The inhibition is the relative decrease from the control value, in per cent.

The target of the assay is Lytic switch protein BZLF1 (Epstein-Barr virus (strain B95-8)) (UniProt P03206). Put plainly: Zta-DNA interaction blockers, Epstein-Barr virus – biochemical, fluorescence polarization, single concentration, counter-screen for EBNA-1 inhibitor project, primary screen (AID 2234). As to conditions: ZTA-DNA binding, at 11 µM, hits give high values. For orientation: Polarisation of emitted light reports the rotation of a fluorescent probe.
Chain of Lytic switch protein BZLF1 (Epstein-Barr virus (strain B95-8)) (P03206 whole entry, looked up): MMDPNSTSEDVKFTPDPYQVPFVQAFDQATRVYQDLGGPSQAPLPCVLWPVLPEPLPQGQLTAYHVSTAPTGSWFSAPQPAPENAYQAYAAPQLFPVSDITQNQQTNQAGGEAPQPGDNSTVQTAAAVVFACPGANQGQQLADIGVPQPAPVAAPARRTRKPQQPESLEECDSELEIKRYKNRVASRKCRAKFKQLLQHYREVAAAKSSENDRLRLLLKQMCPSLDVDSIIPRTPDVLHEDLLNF
With `Cc1nc(-c2ccc(Cl)cc2)sc1C1(C)CC(c2ccccc2F)=NO1` (stereo unspecified), the inhibition was 0.91% (inactive).

For `CCc1nc2ccccc2n(CCOCCOCCn2c(=O)c(CC)nc3ccccc32)c1=O`, the inhibition was -7.86% (inactive).

Consider `CCC(=O)Nc1ccc(C(=O)Nc2cc(C)on2)cc1`, for which the inhibition was -11.8% (inactive).

In the case of `CC1=CC2=NC(=O)CC(C)(C(=O)N(CC(=O)NC(C)(C)C)Cc3ccccc3)N2C=C1` (stereo unspecified), the inhibition was -6.91% (inactive).

In the case of `COc1ccc(-c2nonc2NC(=O)c2oc3ccc(F)cc3c2C)cc1OC`, the inhibition was -1.66% (inactive).

For `Cc1cc(/C=C2\SC(=O)N(C)C2=O)c(C)n1-c1cccc(C(=O)O)c1`, the inhibition is -5.96% (inactive).

As to `CCc1c(C)nc2c(-c3ccccc3)c(C)nn2c1Nc1ccc(NC(C)=O)cc1`, the inhibition was -11.9% (inactive).

Consider `Cc1ccc(Cc2nnc(SCC(=O)Nc3ccc(C)cc3C)[nH]c2=O)cc1`, for which the inhibition was 2.99% (inactive).

For the compound `O=C(Nc1ccccc1)c1cc2ccccc2[nH]1`, the inhibition is -12.6% (inactive).

As to `CCOC(=O)CC(NC(=O)C1c2ccccc2Oc2ccccc21)c1ccc(C)cc1` (stereo unspecified), the inhibition is 2.93% (inactive).

In the case of `O=C(CCn1c(=S)[nH]c2cc3c(cc2c1=O)OCO3)NCc1ccc(Cl)cc1`, the inhibition was 2.43% (inactive).

Turning to `CN(C(=O)C1CCN(c2ncnc3c2nc2n3CCCCC2)CC1)C1CCCCC1`, the inhibition is -0.51% (inactive).

As for `O=C(Nc1ccc2oc(-c3ccccc3F)nc2c1)c1ccco1`, the inhibition is 15.1% (inactive).

Regarding `CCN(CC)c1ccc(C(=O)Nn2c(C)nc3ccccc3c2=O)cc1`, the inhibition is -9.3% (inactive).

With `CC(C)C(=O)N1CCC2(CC1)Oc1ccc(F)cc1C(=O)C21CC(c2ccccc2)=NO1` (stereo unspecified), the inhibition is 7.48% (inactive).

For `Cc1ccc(C)c(OCC(=O)NNC(=O)C2CCC2)c1`, the inhibition was 1.86% (inactive).

As for `CC(=O)Nc1ccc(NC(=O)COC(=O)c2ccccc2C(=O)c2ccccc2)cc1`, the inhibition was 1.75% (inactive).

With `CC(=O)Nc1ccc(S(=O)(=O)N(C)c2ccc(OCC(=O)OCC(=O)N3CCCCC3)cc2)cc1`, the inhibition was -11.6% (inactive).

In the case of `CC12c3ccccc3C(c3ccccc31)C1C(=O)N(Cc3cccnc3)C(=O)C12` (stereo unspecified), the inhibition was 5.39% (inactive).

As to `CC1CCCCC1NC(=O)c1cn(C)c2ccc(S(=O)(=O)N3CCOCC3)cc2c1=O` (stereo unspecified), the inhibition was 3.74% (inactive).

For the compound `CCOC(=O)CN(C(=O)CN1CCOCC1)c1ccc(Br)cc1`, the inhibition is 13% (inactive).

For `CCOC(=O)CN(C(=O)COc1nc(C)cc(C)c1C#N)c1ccc(Cl)cc1`, the inhibition is 3.1% (inactive).

With `Cc1ccc(C2NC(=S)NC3=C2N2CCC3CC2)cc1` (stereo unspecified), the inhibition was -11.6% (inactive).

As for `CCC(C)C(=O)Nc1ccccc1N1CCN(c2ccc(F)cc2)CC1` (stereo unspecified), the inhibition was -25.1% (inactive).

In the case of `N#CCSc1nc2ccc(N3CCOCC3)cc2c(=O)n1CCc1ccccc1`, the inhibition was -10.6% (inactive).

In the case of `Cc1ccc(N2CCN(S(=O)(=O)N(C)C)CC2)cc1Cl`, the inhibition was 10.4% (inactive).

Regarding `COc1cc(NC(=S)N2CCCC(C)C2)c(OC)cc1Cl` (stereo unspecified), the inhibition is 1.82% (inactive).

For the compound `Cc1ccc(C(=O)c2coc3ccc(O)c(CN(C)C)c23)cc1`, the inhibition is -9.15% (inactive).

Take `CN(Cc1ccco1)S(=O)(=O)c1nnc(NC(=O)c2ccccc2)s1`: the inhibition is 13.9% (inactive).

As to `Cc1ccc(-c2csc(NC(=O)C3=COCCO3)n2)cc1C`, the inhibition was -12.1% (inactive).

For `CCc1cc(=O)oc2c(C)c(OCC(=O)N3CC[C@@]4(O)CCCC[C@H]4C3)ccc12`, the inhibition was -6.49% (inactive).

As for `Cc1ccc(S(=O)(=O)NCc2ccc(C(=O)NC3CCC(C)CC3)cc2)cc1` (stereo unspecified), the inhibition is 0.09% (inactive).

As for `Cn1c(=O)c2c(ncn2CCc2ccccc2)n(C)c1=O`, the inhibition is -0.22% (inactive).

Take `Cc1ccc(C2=NN(C(=O)CSc3nc(N)cc(N)n3)C(c3ccco3)C2)cc1` (stereo unspecified): the inhibition was 0.17% (inactive).

`COc1ccc(OC)c(S(=O)(=O)N2CCCC(C(=O)NCCc3ccccc3)C2)c1` (stereo unspecified): the inhibition is -17.4% (inactive).

For `Cc1cccc(N2C(=O)N3[C@H](c4ccc(F)cc4)[C@@H]4C(=O)N(C5CCCCC5)C(=O)[C@@H]4[C@]3(Cc3ccccc3)C2=O)c1`, the inhibition is -2.81% (inactive).

As to `CC(=O)Nc1ccc(S(=O)(=O)Oc2ccc(Br)cc2C(=S)N2CCOCC2)cc1`, the inhibition was -23.8% (inactive).

Turning to `COCCCNC(=S)N1CCN(c2nc(-c3cccc(OC)c3)cs2)CC1`, the inhibition was 0.15% (inactive).

Take `Cc1ccc(Cc2cncc(O)c2)cc1S(=O)(=O)O`: the inhibition is -9.54% (inactive).

Turning to `CC(=O)NNC1=Nc2ccccc2N(C)C(C)C1` (stereo unspecified), the inhibition is -9.35% (inactive).

Turning to `O=C(Cn1cc(C(=O)C2CC2)c2ccccc21)Nc1ccccc1Cl`, the inhibition is 14.6% (inactive).

Take `CC(=O)N(C)c1ccc(NC(=O)C(F)(F)F)cc1`: the inhibition is -2.47% (inactive).

Consider `CN(C)/C=C(\C#N)C(=O)c1cccnc1Oc1cccc(F)c1`, for which the inhibition is 1.11% (inactive).

Turning to `O=C(c1cc(S(=O)(=O)N2CCOCC2)ccc1Cl)N1CCOCC1`, the inhibition was 17.7% (inactive).

`CCc1nn(CCCC(=O)Nc2ccc(C)cc2C)c(=O)c2cc3occc3n12`: the inhibition was -0.14% (inactive).

With `COc1ccc(N(CC(=O)Nc2ccc(F)c(F)c2)S(=O)(=O)c2c(C)[nH]c(=O)[nH]c2=O)cc1`, the inhibition is 3.47% (inactive).

Take `O=C(OCC1O[C@@H](OC(=O)c2cc(O)c(O)c(O)c2)[C@@H](OC(=O)c2cc(O)c(O)c(O)c2)[C@@H](OC(=O)c2cc(O)c(O)c(O)c2)[C@@H]1OC(=O)c1cc(O)c(O)c(O)c1)c1cc(O)c(O)c(O)c1` (stereo partly specified): the inhibition is 56.7% (active).

On to `COc1ccc2c(c1)cc1n2CCN=C1NN`, for which the inhibition was 8.48% (inactive).

For `CC(=O)c1nc(N2C(=O)C3CC=C(C)CC3C2=O)sc1C` (stereo unspecified), the inhibition was -6.68% (inactive).

In the case of `O=C(Nc1ccc(F)cc1F)N1CCCN(CCOc2ccccc2)CC1`, the inhibition was -6.16% (inactive).

As for `CCOc1cc(C)c(S(=O)(=O)NCc2ccccn2)cc1C`, the inhibition is 12.5% (inactive).

For `CCN1C(=O)C(=O)N(CC(=O)Nc2cc(C)ccc2C)C1=O`, the inhibition was 9.39% (inactive).

In the case of `CSc1ccccc1NC(=O)c1ccc2c(c1)CCN2S(C)(=O)=O`, the inhibition was 14.6% (inactive).

On to `Cn1c(N)c(C(=O)COC(=O)/C=C/c2ccc(OC(F)F)cc2)c(=O)n(C)c1=O`, for which the inhibition is 4.46% (inactive).

In the case of `CCC(C)OC(=O)C(C)Oc1ccc(-c2ccccc2)cc1` (stereo unspecified), the inhibition is -16.6% (inactive).

As to `O=C(CCCCCn1c(=S)[nH]c2ccsc2c1=O)NC1CCCCC1`, the inhibition is 10.7% (inactive).

Take `C=CCn1c(COc2ccc(F)cc2)nnc1SCC(=O)Nc1cccc(S(N)(=O)=O)c1`: the inhibition was 3.26% (inactive).

As for `C=CCN(C(=O)Nc1ccc2oc(C)nc2c1)c1ccccc1`, the inhibition was 14.4% (inactive).

Consider `CCN(C(=O)COC(=O)c1cc(NS(=O)(=O)c2ccc(Cl)c([N+](=O)[O-])c2)ccc1O)C1CCCCC1`, for which the inhibition is -8.06% (inactive).

Consider `Cc1cccn2c(CNCC(C)Oc3cccnc3)c(C(=O)N3CCOCC3)nc12` (stereo unspecified), for which the inhibition was 13.7% (inactive).

As to `Cc1ccc(C2CC(c3cccc(NS(C)(=O)=O)c3)=NN2S(C)(=O)=O)cc1` (stereo unspecified), the inhibition is 0.89% (inactive).

For `Cc1csc(CN(C)C(=O)CC2C(=O)NCCN2CC(C)(C)C)n1` (stereo unspecified), the inhibition was 5.13% (inactive).

For the compound `CCC(=O)Nc1ccc(Nc2nc(Cl)nc(Nc3ccc(NC(=O)CC)cc3)n2)cc1`, the inhibition is 33.6% (active).

With `O=C(COc1cccc(F)c1)Oc1ccc(C(=O)c2ccccc2)cc1`, the inhibition was 12.6% (inactive).

With `CC(=O)Nc1ccc(NC(=O)C2CCCN2S(=O)(=O)c2cccc(C(F)(F)F)c2)cc1` (stereo unspecified), the inhibition was 17.1% (inactive).

Consider `Cc1sc2nc(CSCC(=O)NC3CCCCC3)[nH]c(=O)c2c1C`, for which the inhibition is -20.2% (inactive).

For `Cc1cc(C(=O)OC(C)C(=O)NC2CCCCC2C)c(C)o1` (stereo unspecified), the inhibition was -3.44% (inactive).

As for `Cc1ccc(C(=O)NCC(c2cccs2)N(C)C)cc1S(=O)(=O)N1CCOCC1` (stereo unspecified), the inhibition is -3.98% (inactive).

In the case of `N[C@@H](Cc1ccccc1)C(=O)N1CCOCC1`, the inhibition is 0.06% (inactive).

Take `O=C(COC(=O)c1cc(=O)[nH]c2ccccc12)NCc1cccc(Cl)c1`: the inhibition is -4.76% (inactive).

On to `CC1CCC2(CC1)NC(=O)N(CC(=O)c1cccn1C)C2=O` (stereo unspecified), for which the inhibition is -3.24% (inactive).

With `CCC1=C(OC(=O)N(CC)CC)N2C(=O)OC(=NCC3CC3)[C@]2(C)[C@H]2C1=CC[C@H]1C(=O)N(CC(=O)OC)C(=O)[C@H]12`, the inhibition was 14% (inactive).

Take `Cc1ccc(-c2nn(-c3ccc(F)cc3)cc2C(=O)NCC(c2cccs2)N2CCOCC2)cc1` (stereo unspecified): the inhibition was 2.78% (inactive).

In the case of `CCC1Oc2ccccc2N(CC(=O)NCCCN2CCN(CC)CC2)C1=O` (stereo unspecified), the inhibition is -3.45% (inactive).

Consider `CSc1nnc(SCc2nc3sc(C(=O)O)c(C)c3c(=O)[nH]2)s1`, for which the inhibition is 41.9% (active).

Turning to `COc1ccc(-c2nnc(SC(=O)N3c4ccccc4Sc4ccccc43)o2)cc1`, the inhibition is 6.65% (inactive).

`COC(=O)c1ccc(CN2CCN(CCCc3ccccc3)C(CCO)C2)cc1` (stereo unspecified): the inhibition was -17.9% (inactive).

Regarding `CCOc1ccc(S(=O)(=O)Nc2ccncc2)c(C)c1C`, the inhibition was -10.3% (inactive).

On to `O=C(Nc1cccc(-c2nc3ccccc3[nH]2)c1)c1ccc(C(=O)Nc2cccc(-c3nc4ccccc4[nH]3)c2)cc1`, for which the inhibition was 84% (active).

In the case of `Cc1nc(N)c(Br)c(C)c1Br`, the inhibition was 10.1% (inactive).

`CCNc1nc(Oc2ccc(C(=O)OC)cc2)nc(N2CCOCC2)n1`: the inhibition is 26.6% (inactive).

For the compound `N#C/C=C1\Sc2ccccc2C(=O)N1CC(=O)N1CCN(S(=O)(=O)c2ccccc2)CC1`, the inhibition was -8.28% (inactive).

`CCSc1sc(CC)cc1C=O`: the inhibition was 3.38% (inactive).

For the compound `Cn1cnc2c1c(=O)n(Cc1ccccc1C#N)c(=O)n2C`, the inhibition was 95.5% (active).

As to `O=C(Cc1ncc(C(F)(F)F)cc1Cl)Nc1cccc(Br)c1`, the inhibition is -13.5% (inactive).

For the compound `CN1CCN(Cc2nc3cc(NC(=O)COc4ccc([N+](=O)[O-])cc4)ccc3n2C)CC1`, the inhibition is -16.4% (inactive).
